Assay results taken from PubChem BioAssay (Tox21).
Where “and” joins values, the source holds several entries; their conditions need not be identical. Equal values may be shown once. Values without a mark were called inactive. Inconclusive results are not listed. Entries that show only a call come without a potency. Calls of active or inactive are those of the source. Unless noted, calls follow the shape of the dose curve; as a rule, active = well fitted curve in the direction sought with a large enough effect in the repeat runs; inconclusive = weak or mixed curves; inactive = no such curve, though single readings can be large; an effect the other way counts as inactive or inconclusive.

Columns and labels:
[1] = biological target: Estrogen receptor beta (Homo sapiens) (UniProt Q92731); assay: qHTS assay to identify small molecule agonists of the estrogen receptor beta (ER-beta) signaling pathway (AID 1259377; active = well fitted activation curve with a large enough effect in the signal ratio in the repeat runs, not every such curve was filed as active; the % refers to the signal ratio)
Estrogen receptor beta (Homo sapiens), sequence (Q92731 whole entry, looked up): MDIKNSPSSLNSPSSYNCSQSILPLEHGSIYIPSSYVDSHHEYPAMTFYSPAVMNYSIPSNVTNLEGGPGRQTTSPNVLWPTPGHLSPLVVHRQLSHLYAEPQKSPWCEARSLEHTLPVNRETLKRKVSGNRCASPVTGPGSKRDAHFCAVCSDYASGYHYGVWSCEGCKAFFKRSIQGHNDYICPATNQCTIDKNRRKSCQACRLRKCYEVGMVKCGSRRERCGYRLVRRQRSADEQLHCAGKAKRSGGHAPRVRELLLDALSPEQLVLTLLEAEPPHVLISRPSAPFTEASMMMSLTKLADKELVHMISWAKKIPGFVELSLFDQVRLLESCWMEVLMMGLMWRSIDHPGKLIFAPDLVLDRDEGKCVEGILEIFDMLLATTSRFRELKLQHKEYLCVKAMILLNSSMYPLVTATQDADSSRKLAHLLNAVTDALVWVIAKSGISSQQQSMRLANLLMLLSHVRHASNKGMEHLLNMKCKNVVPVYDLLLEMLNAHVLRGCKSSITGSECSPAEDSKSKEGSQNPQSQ
How it was run: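 Ratiometric beta-lactamase FRET read-out came after 2 h substrate loading at room temperature. It followed 16 h compound treatment at 37C of GripTite HEK293T cells carrying a UAS-bla reporter, plated in 2% charcoal-stripped FBS medium.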

[2] = biological target: Estrogen receptor beta (Homo sapiens) (UniProt Q92731); assay: qHTS assay to identify small molecule antagonists of the estrogen receptor beta (ER-beta) signaling pathway (AID 1259378; active = well fitted inhibition curve with a large enough effect in the signal ratio in the repeat runs, not every such curve was filed as active; the % refers to the signal ratio; also: potency is read from the fitted curve at half-maximal effect)
How it was run: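 ER-beta-UAS-bla HEK293T (GripTite) cells in 2% charcoal-stripped FBS medium were preincubated 6 hr at 37C, dosed with compound, then stimulated with 1 nM E2 (final) for 16 hr; beta-lactamase reporter read by B/G FRET fluorescence after 2 hr substrate loading.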

[3] = qHTS assay to identify small molecule agonists of the androgen receptor (AR) signaling pathway in the presence of an antagonist - cell viability counter screen (AID 1259379); also: nearly all actives have a fitted effect of over 25% in size; also: potency is read from the fitted curve at half-maximal effect
How it was run: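 Cytotoxicity is assessed by CellTiter-Fluor in MDA-kb2 cells carrying an MMTV-driven luciferase reporter. Cells receive 3.0uM nilutamide plus compounds at 15 concentrations and incubate 16 hr at 37C without CO2 before fluorescence reading.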

[4] = qHTS assay to identify small molecule agonists of the estrogen receptor beta (ER-beta) signaling pathway - cell viability counter screen (AID 1259380); also: nearly all actives have a fitted effect of over 30% in size; also: potency is read from the fitted curve at half-maximal effect
How it was run: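 Cytotoxicity is measured in parallel with the reporter screen: after 16 hr compound exposure at 37C and a 2 hr LiveBLAzer step, CellTiter-Glo is added to the same ER-beta-UAS-bla HEK293T wells and luminescence read after 30 min.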

[5] = biological target: Estrogen receptor (Homo sapiens) (UniProt P03372); assay: qHTS assay to identify small molecule agonists of the estrogen receptor alpha (ER-alpha) signaling pathway in the presence of an antagonist (AID 1259383; calls by dose curve; also: nearly all actives have a fitted effect of over 15% in size; also: potency is read from the fitted curve at half-maximal effect; as to activation: top concentration of the series differs between compounds)
Estrogen receptor (Homo sapiens), sequence (P03372 whole entry, looked up): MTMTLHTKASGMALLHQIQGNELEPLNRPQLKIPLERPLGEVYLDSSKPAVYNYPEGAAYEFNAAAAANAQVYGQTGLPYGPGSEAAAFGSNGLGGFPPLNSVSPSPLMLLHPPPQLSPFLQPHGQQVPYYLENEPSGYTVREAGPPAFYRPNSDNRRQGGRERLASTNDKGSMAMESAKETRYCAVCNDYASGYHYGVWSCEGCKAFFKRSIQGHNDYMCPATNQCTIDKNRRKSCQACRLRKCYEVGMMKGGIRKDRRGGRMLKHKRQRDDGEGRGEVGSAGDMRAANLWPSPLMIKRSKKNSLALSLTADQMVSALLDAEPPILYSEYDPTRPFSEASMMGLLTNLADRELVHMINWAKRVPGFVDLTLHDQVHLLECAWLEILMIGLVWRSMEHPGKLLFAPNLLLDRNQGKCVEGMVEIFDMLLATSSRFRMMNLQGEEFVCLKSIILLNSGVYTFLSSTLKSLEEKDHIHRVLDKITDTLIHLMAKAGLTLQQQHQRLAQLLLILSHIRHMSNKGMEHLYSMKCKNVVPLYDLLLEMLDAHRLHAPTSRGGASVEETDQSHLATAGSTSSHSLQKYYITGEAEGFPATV
How it was run: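 Agonist-mode confirmation in the presence of the ER antagonist ICI-182,780 at 10.0nM final. Breast-derived VM7Luc4E2 reporter cells were exposed to compounds for 22hr, and ERE-driven luciferase was quantified by luminescence.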

[6] = qHTS assay to identify small molecule agonists or antagonists of the thyroid stimulating hormone receptor (TSHR) signaling pathway - wild type cell line counter screen (AID 1259384; calls by dose curve)
How it was run: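 Wild-type HEK293 cells were plated 18 h at 37 C/5% CO2, pin-dosed with compound plus Ro20-1724 medium, held 30 min at room temperature, then given cAMP-d2 and anti-cAMP-cryptate; fluorescence was read after 1 h. Fifteen concentrations, triplicate.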

[7] = biological target: Progesterone receptor (Homo sapiens) (UniProt P06401); assay: qHTS assay to identify small molecule agonists of the progesterone receptor (PR) signaling pathway (AID 1346784; calls by dose curve; also: nearly all actives have a fitted effect of over 30% in size)
Progesterone receptor (Homo sapiens), sequence (P06401 whole entry, looked up): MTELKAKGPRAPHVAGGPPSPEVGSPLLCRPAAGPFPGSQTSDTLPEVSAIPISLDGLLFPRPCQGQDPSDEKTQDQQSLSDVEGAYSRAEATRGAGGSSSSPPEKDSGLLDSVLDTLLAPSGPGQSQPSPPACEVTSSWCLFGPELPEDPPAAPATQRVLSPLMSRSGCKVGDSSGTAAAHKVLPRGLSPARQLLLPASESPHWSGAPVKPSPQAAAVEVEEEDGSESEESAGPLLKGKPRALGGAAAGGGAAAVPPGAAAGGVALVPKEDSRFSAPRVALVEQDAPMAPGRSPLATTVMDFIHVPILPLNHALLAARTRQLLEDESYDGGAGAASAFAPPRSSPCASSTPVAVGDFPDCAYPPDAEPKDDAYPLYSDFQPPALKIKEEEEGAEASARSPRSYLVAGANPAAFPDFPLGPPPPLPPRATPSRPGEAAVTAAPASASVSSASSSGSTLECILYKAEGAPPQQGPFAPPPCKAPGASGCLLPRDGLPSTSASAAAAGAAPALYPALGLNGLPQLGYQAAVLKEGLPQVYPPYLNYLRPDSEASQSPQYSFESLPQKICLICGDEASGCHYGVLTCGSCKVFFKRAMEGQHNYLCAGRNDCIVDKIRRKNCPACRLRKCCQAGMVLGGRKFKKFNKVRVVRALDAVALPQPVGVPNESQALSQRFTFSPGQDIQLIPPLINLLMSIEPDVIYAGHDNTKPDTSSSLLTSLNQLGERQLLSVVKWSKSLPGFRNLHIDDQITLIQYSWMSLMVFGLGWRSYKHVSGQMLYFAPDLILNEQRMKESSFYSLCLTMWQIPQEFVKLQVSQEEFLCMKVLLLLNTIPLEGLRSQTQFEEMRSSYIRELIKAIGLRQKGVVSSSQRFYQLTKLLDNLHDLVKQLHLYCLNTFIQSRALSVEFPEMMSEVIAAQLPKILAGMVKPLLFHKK
How it was run: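 Agonist qHTS: compounds pinned onto 3,000 PR-UAS-bla HEK 293T cells per well in charcoal-stripped serum medium, 16hr at 37C, then beta-lactamase activity measured by LiveBLAzer FRET fluorescence after 2 hours at room temperature.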

[8] = biological target: Progesterone receptor (Homo sapiens) (UniProt P06401); assay: qHTS assay to identify small molecule antagonists of the progesterone receptor (PR) signaling pathway (AID 1346795; active = well fitted inhibition curve with a large enough effect in the signal ratio in the repeat runs, not every such curve was filed as active; the % refers to the signal ratio; also: potency is read from the fitted curve at half-maximal effect)
How it was run: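 Antagonist mode with agonist R5020 at 1 nM final and 16 hr incubation at 37C. Reporter was beta-lactamase driven by UAS in HEK293T (PR-UAS-bla), 2% charcoal-stripped serum; signal from LiveBLAzer FRET substrate, 2 hr at room temperature.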

[9] = qHTS assay to identify small molecule antagonists of the progesterone receptor (PR) signaling pathway - cell viability counter screen (AID 1346798); also: nearly all actives have a fitted effect of over 50% in size; also: potency is read from the fitted curve at half-maximal effect
How it was run: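 Cytotoxicity read as CellTiter-Glo luminescence (30 min, room temperature) in the same wells as the beta-lactamase readout. HEK293T PR-UAS-bla cells in charcoal-stripped 2% FBS received compound and R5020, then 16 h at 37C, 5% CO2.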

[10] = qHTS assay to identify small molecule agonists of the progesterone receptor (PR) signaling pathway - cell viability counter screen (AID 1346799; calls by dose curve; also: nearly all actives have a fitted effect of over 45% in size; also: potency is read from the fitted curve at half-maximal effect)
How it was run: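 Cytotoxicity measured by CellTiter-Glo luminescence (30 min, RT) in the same wells as the PR beta-lactamase agonist read. Those HEK293T cells had 16 h compound treatment at 37 C in 2% charcoal-stripped FBS medium.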

[11] = qHTS assay to identify small molecule antagonists of the TGF-beta/Smad signaling pathway - cell viability counter screen (AID 1346824); also: nearly all actives have a fitted effect of over 50% in size
How it was run: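 SBE-bla HEK 293T cells were plated overnight at 37 C, then given compounds in DMSO plus TGF-beta1 (added as 0.25 ng/mL solution) for 5 hr. After the bla read, CellTiter-Glo was added to the same wells and luminescence read after 30 min at room temperature.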

[12] = qHTS assay to identify small molecule agonists of the TGF-beta/Smad signaling pathway - cell viability counter screen (AID 1346829); also: top concentration of the series differs between compounds; nearly all actives have a fitted effect of over 45% in size
How it was run: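 After overnight seating at 37 C and 5% CO2, reporter cells got compounds for 5 hr and FRET substrate for 2 hr; cell viability then came from CellTiter-Glo luminescence.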

[13] = qHTS assay to identify small molecule agonists of the TGF-beta/Smad signaling pathway (AID 1346859; active = well fitted activation curve with a large enough effect in the signal ratio in the repeat runs, not every such curve was filed as active; the % refers to the signal ratio; also: series mostly up to about 77 µM)
How it was run: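 Fluorescence (ex 405 nm; em 460 and 530 nm) was read 2 h after LiveBLAzer FRET substrate at RT. The preceding compound treatment of overnight-plated SBE-bla HEK293T cells lasted 5 h at 37 C.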

[14] = biological target: Thyrotropin-releasing hormone receptor (Homo sapiens) (UniProt P34981); assay: qHTS assay to identify small molecule agonists of the thyrotropin-releasing hormone receptor (TRHR) signaling pathway (AID 1346891; calls by dose curve; also: series mostly up to about 58 µM)
Thyrotropin-releasing hormone receptor (Homo sapiens), sequence (P34981 whole entry, looked up): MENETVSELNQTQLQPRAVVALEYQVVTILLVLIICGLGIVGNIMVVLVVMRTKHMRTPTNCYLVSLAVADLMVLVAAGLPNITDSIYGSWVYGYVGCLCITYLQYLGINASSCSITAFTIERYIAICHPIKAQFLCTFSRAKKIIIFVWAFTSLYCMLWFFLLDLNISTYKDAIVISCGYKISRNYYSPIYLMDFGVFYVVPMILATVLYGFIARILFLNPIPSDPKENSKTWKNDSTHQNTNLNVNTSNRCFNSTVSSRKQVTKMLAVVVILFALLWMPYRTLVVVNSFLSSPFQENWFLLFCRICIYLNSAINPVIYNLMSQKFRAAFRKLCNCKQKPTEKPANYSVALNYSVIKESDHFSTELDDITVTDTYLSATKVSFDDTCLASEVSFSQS
How it was run: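 Agonist-mode intracellular calcium readout: kinetic fluorescence over 3 min at 1 s intervals after compound addition to TRHR-HEK293 cells (18 h seeded, 2 h dye-loaded at 37 C). Fifteen concentrations, triplicates.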

[15] = biological target: Thyrotropin receptor (Homo sapiens) (UniProt P16473); assay: qHTS assay to identify small molecule antagonists of the thyroid stimulating hormone receptor (TSHR) signaling pathway (AID 1259385; calls by dose curve; also: nearly all actives have a fitted effect of over 20% in size; also: potency is read from the fitted curve at half-maximal effect)
Thyrotropin receptor (Homo sapiens), sequence (P16473 whole entry, looked up): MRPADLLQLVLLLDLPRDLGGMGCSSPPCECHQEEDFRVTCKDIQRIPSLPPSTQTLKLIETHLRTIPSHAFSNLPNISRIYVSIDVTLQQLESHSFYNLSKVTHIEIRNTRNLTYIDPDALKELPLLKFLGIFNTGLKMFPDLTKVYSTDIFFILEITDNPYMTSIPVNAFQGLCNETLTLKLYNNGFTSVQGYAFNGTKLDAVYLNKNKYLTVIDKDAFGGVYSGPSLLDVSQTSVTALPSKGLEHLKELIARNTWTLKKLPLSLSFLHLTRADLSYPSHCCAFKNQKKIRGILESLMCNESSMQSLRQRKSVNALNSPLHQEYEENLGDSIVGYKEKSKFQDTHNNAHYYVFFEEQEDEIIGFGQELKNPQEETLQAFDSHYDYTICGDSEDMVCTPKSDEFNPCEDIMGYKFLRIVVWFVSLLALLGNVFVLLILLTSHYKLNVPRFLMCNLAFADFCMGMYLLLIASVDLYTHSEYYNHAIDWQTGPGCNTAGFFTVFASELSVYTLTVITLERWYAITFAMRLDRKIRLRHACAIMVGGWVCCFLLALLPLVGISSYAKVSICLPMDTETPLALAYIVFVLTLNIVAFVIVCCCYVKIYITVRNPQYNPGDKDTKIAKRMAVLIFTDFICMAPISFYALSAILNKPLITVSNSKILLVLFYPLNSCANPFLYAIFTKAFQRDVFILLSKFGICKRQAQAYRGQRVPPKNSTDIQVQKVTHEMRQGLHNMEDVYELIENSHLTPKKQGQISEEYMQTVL
How it was run: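 TSHR-HEK293 cells were plated and held 18 h at 37C/5% CO2, then given compound plus Ro20-1724 and stimulated with TSH at 1.5 ng/mL final. After 30 min at room temperature, cAMP was detected with cAMP-d2/anti-cAMP-cryptate (1 h) by fluorescence.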

[16] = qHTS assay to identify small molecule agonists of the estrogen receptor alpha (ER-alpha) signaling pathway in the presence of an antagonist - cell viability counter screen (AID 1259386);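 also: series mostly up to about 92 µM; cells exposed to compounds for 22 h at 37 °C before the viability read; nearly all actives have a fitted effect of over 30% in size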
How it was run: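 Cytotoxicity was measured in parallel with the ERE-luciferase agonist screen, in the same wells. The cells were VM7Luc4E2, which endogenously express ER-alpha, and treatment was with compounds plus 10.0nM ICI-182,780 for 22hr.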

[17] = biological target: Thyrotropin-releasing hormone receptor (Homo sapiens) (UniProt P34981); assay: qHTS assay to identify small molecule antagonists of the thyrotropin-releasing hormone receptor (TRHR) signaling pathway (AID 1346877; active = well fitted inhibition curve with a large enough effect in the repeat runs, not every such curve was filed as active; also: series mostly up to about 51 µM)
How it was run: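 Antagonism is measured as suppression of the calcium response to 1 nM TRH in TRHR-HEK293 cells that have been dye-loaded for 2 h at 37 °C after overnight plating. Each compound is tested at 15 concentrations in triplicate.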

[18] = Human pregnane X receptor (PXR) small molecule agonists, qHTS cell viability counter screen (AID 1346977); also: nearly all actives have a fitted effect of over 50% in size; also: potency is read from the fitted curve at half-maximal effect
How it was run: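 Same-well viability read: CellTiter-Fluor added after 23 hr compound exposure, fluorescence measured 1 hr later. Cells were PXR-Luc HepG2 seeded at 2,000/well in 5% charcoal-stripped FBS medium, rested 5 hr before dosing at 37 C.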

[19] = qHTS assay to identify small molecule antagonists of the estrogen receptor beta (ER-beta) signaling pathway - cell viability counter screen (AID 1259382); also: nearly all actives have a fitted effect of over 55% in size; also: potency is read from the fitted curve at half-maximal effect
How it was run: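 Cytotoxicity counter screen multiplexed with the beta-lactamase antagonist assay: GripTite HEK293T ER-beta-bla cells were treated 16 hr with test chemicals in the presence of 1nM 17-beta-estradiol, and viability was measured by CellTiter-Glo.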

[20] = biological target: Androgen receptor (Homo sapiens) (UniProt P10275); assay: qHTS assay to identify small molecule agonists of the androgen receptor (AR) signaling pathway in the presence of an antagonist (AID 1259381; calls by dose curve; also: nearly all actives have a fitted effect of over 15% in size)
Androgen receptor (Homo sapiens), sequence (P10275 whole entry, looked up): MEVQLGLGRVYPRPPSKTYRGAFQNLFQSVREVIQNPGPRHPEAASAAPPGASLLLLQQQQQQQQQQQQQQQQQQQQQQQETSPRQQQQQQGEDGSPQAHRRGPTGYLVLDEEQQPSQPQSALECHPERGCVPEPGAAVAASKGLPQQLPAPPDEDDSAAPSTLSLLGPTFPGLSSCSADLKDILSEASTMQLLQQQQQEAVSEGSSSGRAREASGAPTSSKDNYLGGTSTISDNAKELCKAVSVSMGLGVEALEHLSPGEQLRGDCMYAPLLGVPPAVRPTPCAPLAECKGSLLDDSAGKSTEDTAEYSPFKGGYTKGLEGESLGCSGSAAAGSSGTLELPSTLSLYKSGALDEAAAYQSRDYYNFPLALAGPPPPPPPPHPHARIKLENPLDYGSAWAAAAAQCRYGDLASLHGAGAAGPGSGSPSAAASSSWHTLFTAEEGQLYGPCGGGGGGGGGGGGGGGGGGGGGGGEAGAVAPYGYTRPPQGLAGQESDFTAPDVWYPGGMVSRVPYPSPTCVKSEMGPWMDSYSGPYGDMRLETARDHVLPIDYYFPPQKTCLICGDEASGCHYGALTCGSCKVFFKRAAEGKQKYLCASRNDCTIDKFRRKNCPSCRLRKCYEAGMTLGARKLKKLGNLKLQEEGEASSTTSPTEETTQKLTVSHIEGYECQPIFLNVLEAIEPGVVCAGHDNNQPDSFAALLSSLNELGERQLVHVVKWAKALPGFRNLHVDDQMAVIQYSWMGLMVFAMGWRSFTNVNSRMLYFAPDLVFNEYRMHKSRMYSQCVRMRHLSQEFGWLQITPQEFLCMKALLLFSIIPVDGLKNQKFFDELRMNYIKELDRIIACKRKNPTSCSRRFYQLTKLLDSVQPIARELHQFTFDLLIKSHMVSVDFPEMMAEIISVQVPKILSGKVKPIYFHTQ
How it was run: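 Agonist-mode confirmation screen: human MDA-kb2 cells stably expressing luciferase under an MMTV promoter bearing AR and GR response elements, co-treated with 3.0uM nilutamide (final). Luminescence measured after 16hr compound incubation.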

Row | SMILES | Potency [1] | Potency [2] | Potency [3] | Potency [4] | Potency [5] | outcome [6] | outcome [7] | Potency [8] | Potency [9] | Potency [10] | Potency [11] | Potency [12] | Potency [13] | Potency [14] | Potency [15] | Potency [16] | Potency [17] | Potency [18] | Potency [19] | Potency [20]
1 | CC(C)=CC1CC(C)CCO1 (stereo not given) | inactive | inactive | inactive | inactive | inactive | inactive | inactive | inactive | inactive | inactive | inactive | inactive | inactive | inactive |  |  |  |  |  | 
2 | Clc1ccc(C(c2ccccc2Cl)C(Cl)Cl)cc1 (stereo not given) | inactive | 19.3 µM (active) | inactive | 48.6 µM (active) |  | inactive | inactive | 3.44 µM (active) | inactive |  | inactive | inactive | inactive | inactive | inactive | inactive | inactive | inactive |  | 
3 | O=C1NCN(c2ccccc2)C12CCN(CCCC(c1ccc(F)cc1)c1ccc(F)cc1)CC2 | inactive | 18.8 µM (active) | 29.8 µM (active) |  |  | inactive |  | 26.6 µM (active) |  |  |  |  |  | inactive | inactive | inactive | inactive |  | 26.6 µM (active) | 
4 | COC(=O)[C@]1(C)CCC[C@@]2(C)[C@H]1CC=C1C=C(C(C)C)CC[C@@H]12 | inactive | inactive | inactive | 68.6 µM (active) |  | inactive | inactive |  |  |  | inactive | inactive | inactive |  | inactive | inactive | inactive | inactive | inactive | 
5 | Cc1nc(Nc2ncc(C(=O)Nc3c(C)cccc3Cl)s2)cc(N2CCN(CCO)CC2)n1 | inactive | 23.7 µM (active) |  |  | inactive | inactive | inactive | 13.3 µM (active) | inactive | inactive | inactive |  | inactive | inactive | 26.6 µM (active) |  | inactive | 9.44 µM (active) | inactive | 
6 | NC1(c2ccc(-c3nc4ccn5c(=O)[nH]nc5c4cc3-c3ccccc3)cc2)CCC1 | inactive |  | 16.8 µM (active) | 1.19 µM (active) | inactive | inactive | inactive | inactive |  |  | inactive | inactive |  | inactive | 29.8 µM (active) |  | inactive | 26.6 µM (active) | 2.11 µM (active) | 
7 | CC1=C(/C=C/C(C)=C/C=C/C(C)=C\C=O)C(C)(C)CCC1 | inactive | 32.5 µM (active) |  | 41 µM (active) |  | inactive | inactive | inactive |  | inactive | inactive | inactive |  | inactive | inactive |  | inactive |  |  | 
8 | C/C=C/C=N/NC(=O)c1ccncc1 | inactive |  | inactive | inactive |  | inactive | inactive | inactive | inactive | inactive | inactive | inactive | inactive | inactive |  | inactive | inactive |  | inactive | 
9 | C=CC(=O)OCC(O)COc1ccccc1 (stereo not given) | inactive | inactive |  |  | inactive |  | inactive |  |  | inactive | inactive | inactive | inactive | inactive |  | inactive | inactive | inactive | inactive | 
10 | CCCCN(CCCC)CCC(O)c1cc2c(Cl)cc(Cl)cc2c2cc(C(F)(F)F)ccc12 (stereo not given) | inactive |  |  | 7.5 µM (active) | inactive | inactive | inactive | inactive |  | inactive | inactive | inactive | inactive |  | inactive |  |  | 26.6 µM (active) |  | 
11 | O=C1C=CC(=O)N1c1ccccc1 | inactive |  | 61.1 µM (active) | 27.3 µM (active) | inactive |  |  |  | 68.6 µM (active) | 61.1 µM (active) |  |  | inactive | inactive |  |  | inactive | 48.6 µM (active) | 48.6 µM (active) | inactive
12 | CCCCCCCOC(=O)c1ccc(O)cc1 | inactive |  | inactive | 30.7 µM (active) and 24.3 µM (active) | 48.6 µM (active) |  |  | 24.4 µM (active) and 38.6 µM (active) |  |  | inactive | inactive | inactive |  |  |  |  | inactive |  | 
13 | CC(C)N=C(N)/N=C(\N)Nc1ccc(Cl)cc1 | inactive |  | inactive | 23.7 µM (active) | inactive |  | inactive |  | inactive | inactive | inactive | inactive | inactive | inactive |  | inactive |  |  |  | 
14 | Nc1ncnc2c1ncn2[C@@H]1O[C@H](COP(=O)(O)O)[C@@H](O)[C@H]1O | inactive |  | inactive | 26.6 µM (active) |  | inactive | inactive | inactive |  | inactive | inactive | inactive | inactive | inactive | inactive | inactive | inactive | inactive | inactive | 
15 | CN(C)CCOC(c1ccccc1)c1ccccc1 (tested in a mixture with another compound) | inactive |  | inactive | 69.1 µM (active) | inactive | inactive |  |  |  |  | inactive | inactive | inactive | inactive | inactive |  | inactive |  |  | inactive
16 | Cc1c(C)n(Cc2ccccc2)c2ccc(C(=O)OCCN(C)C)cc12 | inactive | 23.7 µM (active) |  |  |  | inactive | inactive | 26.6 µM (active) | inactive | inactive | inactive | inactive | inactive | inactive |  | inactive | inactive | 21.1 µM (active) |  | 
17 | CCCCCCOc1ccc(O)cc1 | inactive |  | inactive |  | inactive | inactive |  | 13.7 µM (active) | inactive | inactive | inactive | inactive | inactive | inactive | inactive | inactive | inactive |  |  | inactive
